# Assay outcomes: PubChem, Sanford-Burnham Center for Chemical Genomics
# Compounds with a hit are over-represented: about 2.1% of the library has one in this group of screens.
# PABP polyA inh – PABP-poly(A) binding inhibition | P11940 | PABP-poly(A) RNA binding, fluorescence polarization | inhibition, % at 35 µM | hit rate 1% among 290,000 | AID 2014;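 also: calls also rest on retests at 20 µM and on dose response follow-up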
# Target sequence (P11940 whole entry, looked up): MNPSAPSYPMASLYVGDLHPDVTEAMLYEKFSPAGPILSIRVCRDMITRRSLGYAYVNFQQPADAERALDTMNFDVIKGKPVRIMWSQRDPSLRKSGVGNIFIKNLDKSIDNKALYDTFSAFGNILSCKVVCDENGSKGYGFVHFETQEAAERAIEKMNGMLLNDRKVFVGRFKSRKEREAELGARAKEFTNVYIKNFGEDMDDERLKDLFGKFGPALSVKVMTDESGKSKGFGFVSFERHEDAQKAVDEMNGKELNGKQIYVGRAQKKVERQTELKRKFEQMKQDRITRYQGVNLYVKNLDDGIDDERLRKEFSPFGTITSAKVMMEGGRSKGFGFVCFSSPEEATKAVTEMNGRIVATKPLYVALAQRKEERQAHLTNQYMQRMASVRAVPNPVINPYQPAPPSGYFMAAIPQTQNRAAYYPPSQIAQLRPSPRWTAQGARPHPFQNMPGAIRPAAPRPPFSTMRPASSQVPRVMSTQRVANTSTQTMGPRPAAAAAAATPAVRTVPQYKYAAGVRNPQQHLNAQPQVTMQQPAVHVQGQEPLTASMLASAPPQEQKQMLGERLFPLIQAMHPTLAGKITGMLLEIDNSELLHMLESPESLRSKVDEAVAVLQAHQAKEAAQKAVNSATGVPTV
# CendR NRP1 mod – alters CendR peptide binding to human NRP-1; inhibition, % at 25 µM; hit rate 0.85% among 360,000; FAM-RPARPAR peptide binding to NRP-1, fluorescence polarization;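 active = inhibition or corrected inhibition above about 18%, plus a signal ratio from 0.5 to 1.5, limit read from the data, passing the limit was not always enough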
# eIF4H inh – inhibitors of RNA binding by human eIF4H. hit rate 0.94% among 290,000. AID 2012. eIF4H fluorescence polarization binding assay. inhibition, % at 35 µM. Q15056;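 also: calls also rest on retests at 20 µM and on dose response follow-up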
# MLLE-PAM2 inh – blocks PAM2 peptide binding to the PABP1 MLLE domain. P11940. GST-MLLE / FITC-PAM2 fluorescence polarization. inhibition, % at 20 µM. hit rate 0.36% among 360,000. AID 588489; in the data active = inhibition above about 35%, passing the limit was not always enough;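 also: plate controls were DMSO wells with GST-MLLE for no effect and wells lacking GST-MLLE protein for full effect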
# * = called active by the depositor; ? = inconclusive; . = no result given; + = active, no number. Unless noted, no rule for the calls is given here.
SMILES,PABP polyA inh,CendR NRP1 mod,eIF4H inh,MLLE-PAM2 inh
COC(=O)C1C(O)=C(C(C)=Nc2cccc3ccccc23)C(=O)CC1(C)C (stereo unspecified),30.2*,0.6,?,3.1
N#Cc1c(N)nc2c(c1-c1ccccc1)CCCC2,-13.0,-8.8,-0.7,4.9
Oc1c(C(c2ccc(Cl)cc2)N2CCCC2)cc(Cl)c2cccnc12 (stereo unspecified),7.9,14.8,15.4,29.1
O=C(COC(=O)c1ccc(Cl)cc1Cl)Nc1cccc(S(=O)(=O)NC2=NCCC2)c1,.,-5.0,.,1.9
CCOC(=O)[C@]12CCCC=C1N(CCC1=CCCCC1)C(=O)[C@H](CC(=O)NCC13CC4CC(CC(C4)C1)C3)C2,.,21.9*,.,.
Nc1cccnc1Sc1ccc(Cl)cc1,4.8,-8.1,-3.4,-3.5
CCCSCC(=O)Nc1ncc2c(n1)-c1ccccc1CC2,+,-15.5,57.6*,7.2
Cc1ccc(C)c(NC(=S)NC(=O)c2cncc(Br)c2)c1,.,-27.4,.,40.4*
Cc1ccc(S(=O)(=O)N2c3ccc(S(N)(=O)=O)cc3CC2C)cc1 (stereo unspecified),7.8,22.2*,-9.4,2.8
COc1ccc2c(c1OC)C(=O)N1C2SC(C)(C)[C@H]1C(=O)NC(C)C (stereo partly specified),-1.6,2.7,3.8,3.7
Cc1cc2nc3s/c(=C/c4ccc(-c5ccccc5C(=O)O)o4)c(=O)n3c2cc1C,42.1,-115.2,36.3,-143.0
Cc1ccc2c(c1)c1c(c(=O)n(-c3ccccc3C)c(=O)n1CC(=O)NCC1CCCO1)n2C (stereo unspecified),1.2,30.6*,-6.8,1.4
COc1cccc(NC(=O)C(C)Sc2nnc(C3CC3)n2C2CC2)c1 (stereo unspecified),.,-9.0,.,-7.9
CCN(CC)S(=O)(=O)c1cccc(NC(=O)COC(=O)c2cc(C)oc2C)c1,0.3,-4.8,-1.4,-17.7
CC1C(=O)N(Cc2cn(Cc3ccco3)nn2)CCS(=O)(=O)N1Cc1ccc(-c2ccc(F)cc2)cc1 (stereo unspecified),.,-1.4,.,-10.2
O=C(NC1(C(F)(F)F)NC(=O)N(Cc2ccco2)C1=O)c1cccs1 (stereo unspecified),50.4*,-10.5,92.2*,8.1
COc1ccc(-c2cc(C(=O)N3CCN(C(=O)c4ccccc4F)CC3)[nH]n2)cc1,10.8,0.4,3.8,1.7
Cc1cc2cc(CNC(=O)c3ccc(S(=O)(=O)N(C)C)cc3)ccc2n1C,5.3,10.1,?,50.3*
COc1cc(NC(=O)CCC(=O)c2cccs2)cc(OC)c1,-0.6,-4.0,21.6,7.6
CCC1(c2ccccc2)NC(=O)N(CC(=O)Nc2ccccc2N2CCCCC2)C1=O (stereo unspecified),-2.5,-3.8,-2.4,-16.3
O=C(O)c1ccc(-c2cccc([N+](=O)[O-])c2)o1,68.0,-6.1,3.9,-2.0
O=C(CSc1nnc2c3ccccc3c3ccccc3c2n1)Nc1ccccc1F,30.2,-38.6,85.3*,-9.9
Fc1ccc(-c2ccnc(=S)[nH]2)cc1,-16.6,5.2,-5.0,39.0*
COCC1OC(OC(C)C(O)c2cnc3nc(N)[nH]c(=O)c3n2)C(O)C(OC)C1O (stereo unspecified),.,5.3,.,-2.3
O=C(Nc1ccccc1)[C@@H]1CC=C[C@@H]2CCN(Cc3ccccc3)C(=O)[C@@H]21,.,18.2,.,-5.3
SMILES,PABP polyA inh,CendR NRP1 mod,eIF4H inh,MLLE-PAM2 inh
O=C(O)c1ccccc1Nc1cc(Cl)c2nonc2c1[N+](=O)[O-],10.4,1.1,11.0,41.8*
CCCOc1ccc(C(=O)OCCN2CCCCC2)c(O)c1,.,5.0,.,2.2
COc1ccccc1C(=O)NC(=O)COC(=O)CNC(=O)c1ccc(Cl)cc1Cl,.,5.6,.,-7.6
CC(=O)N1C[C@@H](CO)[C@@H](N(C)C(=O)C(C)(C)C)C[C@H]1c1ccccc1,.,10.5,.,13.2
CC1CCCN(C(=O)CN2CCC(c3nc4ccc(Cl)cc4[nH]3)CC2)C1 (stereo unspecified),67.7*,-5.3,91.0*,5.3
Oc1c(C=Nc2ccccc2Cl)[nH]c2ccccc12,5.2,-0.7,-2.6,42.5*
CCOCC(=O)Nc1nnc(COc2ccc(Cl)cc2)s1,-6.0,3.3,3.6,37.0*
Cc1ccc(N(C(C)C(=O)Nc2ccc(S(=O)(=O)N3CCOCC3)cc2)S(C)(=O)=O)cc1 (stereo unspecified),11.4*,7.7,?,9.1
COc1ccc(NC(=O)c2noc3c2CCC3)cc1,52.5*,1.3,106.6*,2.8
Cc1cc(C)cc(NS(=O)(=O)c2ccc(NC(=S)NC(=O)c3cccs3)cc2)c1,-3.1,6.1,4.7,33.5
Cc1cc(C)cc(NC(=O)CSc2nnnn2-c2cccnc2)c1,9.1,10.1,-7.0,-7.3
COc1ccc2c(c1)O[C@@]1(CCCC[C@@H]1C)CC2=O,.,-5.3,.,11.2
CCCn1c(SCC(=O)Nc2nnc(-c3ccccc3)s2)nnc1-c1ccccn1,5.5,26.7*,-3.2,2.8
Cc1cc[n+](-c2nc3ccccc3nc2[N-]S(=O)(=O)c2ccccc2)cc1,+,1.1,50.6*,15.5
CCC1(c2ccccc2)NC(=O)N(CC(=O)Nc2ccccc2C(=O)N2CCCCC2)C1=O (stereo unspecified),.,21.0*,.,-13.8
CCOc1cc(C(=O)N2CCCN(C)CC2)cc(OCC)c1OCC,-1.9,-9.6,10.2,2.6
O=C(NNC(=O)c1csc(N2CCOCC2)n1)c1ccc(=O)[nH]c1,.,24.7*,.,7.8
Cc1cc(C(=O)NCc2ccc(C(=O)O)o2)c(C)o1,29.1*,-37.0,74.5,6.0
O=C(NC1(C(F)(F)F)NC(=O)N(Cc2ccco2)C1=O)c1cccnc1 (stereo unspecified),6.9,11.2,6.9,10.8
O=S(=O)(c1cccs1)N1CCCCC1,.,34.7*,.,-5.6
CS(=O)(=O)c1ccc(Cl)c(NC(=O)CSc2nc3ccccc3c(=O)n2Cc2ccco2)c1,.,-14.2,.,-24.4
Cc1ccc(C)c(S(=O)(=O)N(C)c2ccc(OC(=O)C3CCN(C(=O)Nc4ccccc4)CC3)cc2)c1,.,25.2*,.,10.6
O=[N+]([O-])c1ccc(N2CCOCC2)cc1SCc1ccco1,+,0.6,85.9*,5.3
Cc1c(CC(=O)O)c(=O)oc2cc(OCc3ccc(F)cc3Cl)ccc12,6.7,50.9*,3.9,10.6
C=CCn1c(COc2ccc(OC)cc2)nnc1SCn1nnc2ccccc2c1=O,63.1*,-8.3,+,-40.0
O=C(NCC1CCCO1)[C@@H]1CSC2c3ccccc3C(=O)N21 (stereo partly specified),-2.8,-5.9,3.8,30.6
O=C(O)c1cccc(-n2cccc2/C=C/[N+](=O)[O-])c1,75.6*,-43.9,93.9*,24.7
CCCOc1cccc(C(=O)N/N=C/c2ccoc2)c1,-1.5,-10.9,2.5,2.9
O=C(c1ccco1)N1CCC2CC1c1c(Cl)cccc12 (stereo unspecified),.,8.7,.,-4.4
O=C1N=c2ccccc2=C1c1sc(Nc2cccc(O)c2)nc1O,20.2*,2.6,59.0*,-17.5
